# Screens deposited in PubChem BioAssay by National Center for Advancing Translational Sciences (NCATS).
# In the library only some 3% were active in any assay of this set; here they are far more common.
# A549 viability: Nrf2 qHTS screen for inhibitors: counterscreen for cytotoxicity; A549 ARE-Fluc cells, CellTiter-Fluor viability, 18-24 h; Potency, µM (highest dose often 46 µM), actives largely listed as inhibitors; actives 0.16% (n = 390,000)
#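 A549 ARE_Fluc cells in 5% FBS OPTI-MEM were exposed to compounds in concentration-response for 18-24 h at 37 deg C. Viability was read by CellTiter-Fluor fluorescence (Ex 405/Em 525) after 30 min, before the luciferase read.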
# GALK inh: qHTS Assay for Inhibitors of Human Galactokinase (GALK); P51570; Purified GALK, Kinase-Glo residual ATP luminescence; Potency, µM (highest dose often 57.5 µM), actives largely listed as inhibitors; actives 0.007% (n = 270,000); AID 1868, 2009
# Target sequence (P51570 whole entry, looked up): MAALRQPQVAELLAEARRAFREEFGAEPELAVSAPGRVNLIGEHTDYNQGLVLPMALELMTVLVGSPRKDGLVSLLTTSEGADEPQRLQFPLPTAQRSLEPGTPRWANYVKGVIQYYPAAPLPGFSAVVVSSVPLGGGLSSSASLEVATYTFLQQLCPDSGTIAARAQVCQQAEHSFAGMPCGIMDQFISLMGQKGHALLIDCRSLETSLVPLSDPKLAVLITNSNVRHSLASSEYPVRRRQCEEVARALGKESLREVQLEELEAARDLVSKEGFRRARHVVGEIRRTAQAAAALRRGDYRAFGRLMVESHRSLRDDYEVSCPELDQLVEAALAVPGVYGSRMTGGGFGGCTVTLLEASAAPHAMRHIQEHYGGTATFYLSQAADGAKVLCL
#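 Human GALK (5 nM) with 35 uM ATP and 100 uM galactose in 20 mM HEPES pH 8.0, 5 mM MgCl2, 60 mM NaCl, 1 mM DTT, 0.01% BSA. After 1 h at room temperature, leftover ATP was read by Kinase-Glo Plus luminescence.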
# TrxR1 inh: qHTS Assay for Inhibitors of Mammalian Selenoprotein Thioredoxin Reductase 1 (TrxR1): qHTS; AID 588453, 2011; actives 1% (n = 390,000); Potency, µM (titrated, usually from 114 µM), hits mostly inhibitors; recombinant rTrxR1, NADPH fluorescence consumption, selenite substrate; note: nearly all actives have a fitted effect of over 65% in size
#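 Rat TrxR1 (90 nM in the dispensed reagent) was pre-reduced with 400 uM NADPH for 5 min at room temperature, then incubated with compound for 15 min. After 400 uM selenite was added, NADPH fluorescence (Ex 340/Em 450 nm) was followed for 8 min.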
# TrxR1 substrate: qHTS Assay for Substrates of Mammalian Selenoprotein Thioredoxin Reductase 1 (TrxR1): qHTS. Thioredoxin reductase 1, cytoplasmic (Rattus norvegicus), O89049. AID 588456, 2011. purified TrxR1 substrate turnover, NADPH consumption readout. Potency, µM (series often up to 114 µM). actives 0.01% (n = 390,000); note: nearly all actives have a fitted effect of over 50% in size
#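 Rat TrxR1, dispensed at 90 nM, was prereduced with 400 uM NADPH (final) for 5 min at ~22 deg C, then incubated with compound 15 min before 400 uM selenite. A first-read NADPH fluorescence drop versus no-compound background flagged substrates.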
# Nrf2 activator: qHTS of Nrf2 Activators; AREc32 ARE-luciferase reporter (MCF7-derived line), luminescence, 24 h; Potency, µM (titrated, usually from 46.1 µM), most hits filed as activators; actives 0.31% (n = 410,000); AID 624171, 2012; note: nearly all actives have a fitted effect of over 65% in size
#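 AREc32 cells carrying an ARE-driven firefly luciferase reporter were seeded at 1000 cells/well in OPTI-MEM with 5% FBS, then exposed to compound for 24 hr at 37 deg C. Luminescence was read with Steady-Glo after 30 min at RT.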
# Nrf2 block: Nrf2 qHTS screen for inhibitors | A549 ARE-Fluc reporter, luciferase luminescence, 18-24 h | actives 2.1% (n = 360,000) | Potency, µM (top dose mostly 46 µM), actives largely listed as inhibitors; note: nearly all actives have a fitted effect of over 60% in size
#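 Concentration-response testing used A549 ARE_Fluc cells at 5000 cells/well. Following an 18-24 h compound incubation, viability was read by fluorescence (Ex 405/Em 525) and luciferase output by luminescence.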
# Numbers stand for hits; i = inactive; ? = inconclusive; nt = no result given; ! = not confirmed by another sample; [ ] = dose if it differs, or a comment. Calls come from the whole dose curve; as a rule, active = well fitted curve in the direction sought with a large enough effect; inconclusive = small, poorly fitted or top-dose-only effect, or another doubt; inactive = no such curve, though single readings can be large; an effect the other way counts as inactive or inconclusive.
SMILES,A549 viability,GALK inh,TrxR1 inh,TrxR1 substrate,Nrf2 activator,Nrf2 block
Cc1csc(SCC(=O)Nc2sc3c(c2C#N)CCC3)n1,i,i,i,i,i,i
O=[N+]([O-])c1ccc(C2Nc3cccc4cccc(c34)N2)cc1,i,i,35µM,i,i,i
Nc1cc(-c2ccncc2)c[nH]c1=O,i,i,?,?,i,i
N#C/C(=C/c1ccc(N2CCCCC2)cc1)c1cccc(F)c1,i,i,i,i,i,?
COc1ccc(Cc2c(-c3ccco3)nc3ccc(Br)cn23)c(C)c1,nt,nt,nt,nt,8.91µM,nt
COc1ccccc1CNc1ccc(-c2nc(-c3ccco3)no2)cc1[N+](=O)[O-],i,nt,i,i,i,?
CC(=O)Oc1ccc(N2C(=O)C3C4C=CC(CO)(O4)C3C2=O)cc1 (configuration not stated),i,i,3.16µM,i,i,nt
COc1cc2c(cc1OC)C(c1ccc(-c3ccc(Cl)cc3Cl)o1)=NCC2,?,i,i,i,i,?
CC(C)N(C(=O)/C=C/c1cccc([N+](=O)[O-])c1)C(C)C,i,i,i,i,14µM,i
COCCCNC(=O)C1CCN(Cc2nc(-c3ccc(OC)c(OC)c3)oc2C)CC1,i,nt,i,i,i,i
COc1ccc(N(C)S(=O)(=O)c2ccc3c(c2)n(C)c(=O)c(=O)n3C)cc1,i,nt,i,i,i,i
COc1ccc(-n2nc(C(=O)Nc3ccc(Cl)cn3)c3c4ccccc4n(C)c3c2=O)cc1,i,nt,i,i,i,i
Cc1ccc2c(c1)c(N1CCCC1=O)c(C(=O)Nc1ccc(F)cc1F)n2C,i,nt,i,i,i,i
Cc1ccc2oc(=O)c3cc(C(=O)N4CCN(c5ccccc5F)CC4)sc3c2c1,i,nt,i,i,i,i
CS(=O)(=O)c1sc2nc(-c3cccs3)cc(-c3ccccc3)c2c1N,i,i,?,i,i,i
CCOC(=O)c1cnc(-n2nc(C)cc2C)nc1NNc1nc(C)cc(C)n1,i,i,i,i,i,i
CCN(c1ccccc1)S(=O)(=O)c1ccc(C(=O)Nc2cccc(C)n2)cc1,i,nt,i,i,i,18µM
CCOC(=O)N1CCc2c(sc3c2c(=O)n(-c2ccc(F)cc2)c(=O)n3CC(=O)c2ccc(Cl)cc2)C1,i,nt,i,i,i,?
COc1ccc(C(C)=O)cc1COC(=O)CCNS(=O)(=O)c1ccc(C(C)=O)cc1,i,i,39.8µM,i,i,i
Cc1cc(C)c(S(=O)(=O)c2ccccc2)c(OC(=O)c2c(Cl)cc(Cl)cc2Cl)n1,?,i,i,i,i,16µM
Cc1ccc(NC(=O)CN(C)Cc2c(O)ccc3ccccc23)cc1,i,i,14µM,i,?,i
Cn1c(=O)n(C)c2cc(N3CCOCC3)c(NC(=O)c3ccc(C(C)(C)C)cc3)cc21,i,nt,i,i,i,i
Cc1ccc(Cl)cc1N1CCN(C(=O)C(C)n2ncn3cccc3c2=O)CC1 (configuration not stated),?,nt,i,i,i,18µM!
Cc1nc2cc(-c3ccccc3)nn2c(C)c1CCC(=O)N1CCN(c2ccc(F)cc2)CC1,i,nt,i,i,i,5.17µM
CN1C=C/C(=C\c2cc[n+](C)c3ccccc23)c2ccccc21,?,i,i,i,i,5.8µM
SMILES,A549 viability,GALK inh,TrxR1 inh,TrxR1 substrate,Nrf2 activator,Nrf2 block
Clc1ccccc1-c1nnc(SCc2nc(-c3ccccc3)no2)n1-c1ccccc1,i,nt,i,i,i,14.6µM
Cc1cc(S(=O)(=O)Nc2ccc3ccccc3c2)c(C)s1,?,i,i,i,i,i
Nc1cccnc1Sc1cccc(Cl)c1,i,nt,10µM,i,i,i
Cc1ccccc1-c1noc(-c2ccccc2F)n1,i,i,i,i,8.9µM,nt
Cc1nc([N+](=O)[O-])cn1CC(=O)c1ccc(F)cc1,i,i,i,i,i,i
O=C(N/N=C/C(Br)=C\c1ccccc1)c1n[nH]c2c1CCC2,i[1.84 µM],i,?,i,14µM,?
CCCN(C(=O)c1cc2c(=O)[nH]c3ccc(C)cc3c2s1)c1ccc(CC)cc1,i,nt,i,i,i,i
Cc1cc(F)ccc1C(O)c1ncc(-c2ccc(Oc3ccccc3)cc2)[nH]1 (configuration not stated),nt,nt,nt,nt,i,nt
COc1ccc(CN2CCNC(=O)C2CC(=O)NCc2cc(C)n(C)n2)c(F)c1 (configuration not stated),i,i,39.8µM,i,i,i
CC(=O)N(C)c1ccc(NC(=S)NC(=O)/C=C/c2ccco2)cc1,i,i,35.5µM,i,i,i
CCCC(=O)NC(C)c1nc2ccccc2[nH]1 (configuration not stated),i,i,i,i,i,i
COc1cccc(CN(C)C(=O)CNC(=O)c2sc3ccccc3c2Cl)c1OC,i,nt,i,i,i,25.9µM
COc1nc(-c2ccccc2)ccc1-c1noc(-c2ccccc2Br)n1,i,nt,i,i,i,i
O=C(/C=C/c1ccccc1Cl)Nc1ccccc1,i,i,i,i,i,?
CCN(CC)C(=O)CSc1nnc2nnc3cc(OC)ccc3n12,?,i,i[11.4 µM],i[11.4 µM],i,18µM
Cc1occc1-c1nnc(SCC(=O)c2ccc(F)cc2)n1Cc1ccco1,i,i,?,i,i,i
CCOc1ccc(CC(=O)C2C(=O)CCCC2=O)cc1OCC,i,i,28.2µM,i,i,nt
O=C(/C=C/c1cccc([N+](=O)[O-])c1)c1ccco1,?,i,18µM,i,i,i
O=C(N/N=C\c1ccc(CNS(=O)(=O)c2ccc(Cl)cc2)o1)C(=O)Nc1ccc(Oc2ccccc2)cc1,?,i,i,i,i,16.4µM
CCOc1ccccc1NC(=O)c1nc(S(=O)(=O)Cc2cccc(C)c2)ncc1Cl,i,i,7.08µM,i,i,?
CC1CCCCN1C(=O)CSc1c2c(nc3cc(Cl)ccc13)CCCC2 (configuration not stated),i,nt,i,i,?,i
O=C(Nc1ccc(N2CCCCC2)cc1)C(Cl)c1ccccc1 (configuration not stated),i,i,i,i,i,?
CN(C)c1ccc(C(=C2c3ccccc3-c3ccccc32)c2ccc(N(C)C)cc2)cc1,nt,nt,i,i,nt,nt
